The text below walks through data of PMC8384837, “Expanding the binding specificity for RNA recognition by a PUF domain”.

Holding throughout (assay): yeast three-hybrid, YBZ-1, SC-Leu-His + 0.5 mM 3-AT, 4 days
What all share (conditions): tags: N-Gal4 AD-HA kept; label: inside an RPR1-promoter hybrid RNA with tandem MS2 sites; ssRNA

The target in one assay is PUM1 PUF domain R4-NRA (Homo sapiens, UniProt Q14671 828-1176, H972R;Q975A). In outline:
(§1)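 Repeat regions from input (SC-Leu) and selection (SC-Leu-His + 0.5 mM 3-AT) plates were PCR-amplified and Illumina-sequenced after four days of growth. The cells were strain YBZ-1 with a LexA–MS2 coat fusion and a HIS3 reporter, co-expressing Pumilio-1 PUF domain libraries and matching RNA elements from a centromeric plasmid. The interaction score is the log change in variant frequency from input to selection, taken in log2 with a pseudocount of 1 for absent variants.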

For another assay, the target named is PUM1 PUF domain R4-PYV (Homo sapiens, UniProt Q14671 828-1176, N971P;H972Y;Q975V). In outline:
as §1

In the next assay the target is PUM1 PUF domain R4-EHF (Homo sapiens, UniProt Q14671 828-1176, N971E;Q975F). In outline: as §1
Another assay deals with T1, PUM1 PUF domain R6-VYC (Homo sapiens, UniProt Q14671 828-1176, N1043V;Q1047C).
T1 sequence: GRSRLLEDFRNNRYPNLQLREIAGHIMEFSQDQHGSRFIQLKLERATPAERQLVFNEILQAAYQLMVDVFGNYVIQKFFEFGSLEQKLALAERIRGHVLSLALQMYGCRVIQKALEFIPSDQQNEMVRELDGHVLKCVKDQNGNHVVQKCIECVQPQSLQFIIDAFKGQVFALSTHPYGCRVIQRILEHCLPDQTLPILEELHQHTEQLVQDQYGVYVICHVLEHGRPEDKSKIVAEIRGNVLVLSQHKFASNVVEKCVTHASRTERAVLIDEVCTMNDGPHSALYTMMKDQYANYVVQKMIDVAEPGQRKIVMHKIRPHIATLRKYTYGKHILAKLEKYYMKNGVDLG
In outline: as §1

Another assay addresses PUM1 PUF domain R4-GHP (Homo sapiens, UniProt Q14671 828-1176, N971G;Q975P). In short, it runs like this: as §1
A further assay concerns the target PUM1 PUF domain R5-KRR (Homo sapiens, UniProt Q14671 828-1176, C1007K;Q1011R). In outline: as §1
For a further assay, the target named is PUM1 PUF domain R5-RMS (Homo sapiens, UniProt Q14671 828-1176, C1007R;R1008M;Q1011S). In outline:
as §1

A further assay concerns the target PUM1 PUF domain R5-KDR (Homo sapiens, UniProt Q14671 828-1176, C1007K;R1008D;Q1011R). In short, it runs like this: as §1
A further assay deals with PUM1 PUF domain R5-KRL (Homo sapiens, UniProt Q14671 828-1176, C1007K;Q1011L). In short, it runs like this:
as §1

Another assay addresses PUM1 PUF domain R5-RMD (Homo sapiens, UniProt Q14671 828-1176, C1007R;R1008M;Q1011D). In short, it runs like this: as §1
A further assay concerns the target PUM1 PUF domain R3-IWL (Homo sapiens, UniProt Q14671 828-1176, C935I;R936W;Q939L). In short, it runs like this:
as §1

The target of the next assay is PUM1 PUF domain R3-SSE (Homo sapiens, UniProt Q14671 828-1176, C935S;R936S;Q939E). In short, it runs like this:
as §1

The next assay deals with PUM1 PUF domain R3-DYA (Homo sapiens, UniProt Q14671 828-1176, C935D;R936Y;Q939A). In outline:
as §1

The next assay deals with PUM1 PUF domain R7-RPM (Homo sapiens, UniProt Q14671 828-1176, S1079R;N1080P;E1083M). In short, it runs like this:
as §1

Another assay has as its target PUM1 PUF domain R8-RYG (Homo sapiens, UniProt Q14671 828-1176, N1122R;Q1126G). In outline: as §1
The next assay has as its target PUM1 PUF domain R8-RFQ (Homo sapiens, UniProt Q14671 828-1176, N1122R;Y1123F). In outline:
as §1

In the case of “GGCUAGAACUAGUGGAUCCCCCGGCGCCCGGCGGCUCGAGCCCGGGUAAGUGUAUAUAGUCUGCAUGCCGCCGGGCGCCAUGCCUGCAGGUCGACUCUAGAAAACAUG”, the figures for the binding signal in the assay with PUM1 PUF domain R4-NRA, with PUM1 PUF domain R4-PYV and in the assay with PUM1 PUF domain R4-EHF were 2.48 log2 enrichment (interaction score), 7.86 log2 enrichment (interaction score) and 5.95 log2 enrichment (interaction score), respectively.

As to “GGCUAGAACUAGUGGAUCCCCCGGCGCCCGGCGGCUCGAGCCCGGGUAAGUGAAAAUAGUCUGCAUGCCGCCGGGCGCCAUGCCUGCAGGUCGACUCUAGAAAACAUG”, the binding signal with PUM1 PUF domain R6-VYC is 6.26 log2 enrichment (interaction score).

As to “GGCUAGAACUAGUGGAUCCCCCGGCGCCCGGCGGCUCGAGCCCGGGUAAGUGUACAUAGUCUGCAUGCCGCCGGGCGCCAUGCCUGCAGGUCGACUCUAGAAAACAUG”, the figures for the binding signal with PUM1 PUF domain R4-GHP and in the assay with PUM1 PUF domain R4-PYV were 5.4 log2 enrichment (interaction score) and 6.43 log2 enrichment (interaction score), respectively.

As to “GGCUAGAACUAGUGGAUCCCCCGGCGCCCGGCGGCUCGAGCCCGGGUAAGUGUCAAUAGUCUGCAUGCCGCCGGGCGCCAUGCCUGCAGGUCGACUCUAGAAAACAUG”, the binding signal with PUM1 PUF domain R5-KRR was 3.6 log2 enrichment (interaction score); with PUM1 PUF domain R5-RMS it was 3.6 log2 enrichment (interaction score); with PUM1 PUF domain R5-KDR, 4.77 log2 enrichment (interaction score); with PUM1 PUF domain R5-KRL, 3.16 log2 enrichment (interaction score); in the assay with PUM1 PUF domain R5-RMD, 4.23 log2 enrichment (interaction score).

Regarding “GGCUAGAACUAGUGGAUCCCCCGGCGCCCGGCGGCUCGAGCCCGGGUAAGUGUAAGUAGUCUGCAUGCCGCCGGGCGCCAUGCCUGCAGGUCGACUCUAGAAAACAUG”, the values for the binding signal with PUM1 PUF domain R3-IWL, with PUM1 PUF domain R3-SSE and with PUM1 PUF domain R3-DYA were 2.77 log2 enrichment (interaction score), 6.26 log2 enrichment (interaction score) and 1.16 log2 enrichment (interaction score), respectively.

Consider “GGCUAGAACUAGUGGAUCCCCCGGCGCCCGGCGGCUCGAGCCCGGGUAAGUUUAAAUAGUCUGCAUGCCGCCGGGCGCCAUGCCUGCAGGUCGACUCUAGAAAACAUG”, for which the binding signal with PUM1 PUF domain R7-RPM was 3.18 log2 enrichment (interaction score).

Regarding “GGCUAGAACUAGUGGAUCCCCCGGCGCCCGGCGGCUCGAGCCCGGGUAAGCGUAAAUAGUCUGCAUGCCGCCGGGCGCCAUGCCUGCAGGUCGACUCUAGAAAACAUG”, the binding signal is 5.66 log2 enrichment (interaction score) with PUM1 PUF domain R8-RYG and 5.63 log2 enrichment (interaction score) in the assay with PUM1 PUF domain R8-RFQ.

With “GGCUAGAACUAGUGGAUCCCCCGGCGCCCGGCGGCUCGAGCCCGGGUAAGGGUAAAUAGUCUGCAUGCCGCCGGGCGCCAUGCCUGCAGGUCGACUCUAGAAAACAUG”, the binding signal with PUM1 PUF domain R8-RFQ is 2.44 log2 enrichment (interaction score).
